Among all 360,000 compounds or so, about 4,500 (1.2%) were called active. Rule as the data show it: active = inhibition above about 30%; inactive = the rest. The sample as a whole holds a higher share of actives than the screen did.
Test: GDH-TPI coupling enzyme inhibitors, primary screen, artefact control for M. tuberculosis FBA inhibitor project, biochemical, absorbance, full deck (AID 588335);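 also: 0% = DMSO wells and 100% = wells lacking the enzyme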
Settings: GDH-TPI coupled enzyme counterscreen, NADH absorbance; at 4.8 µM; active compounds read high

| Structure (SMILES) | inhibition |
| --- | --- |
| Clc1cc(-c2ccc(/C=N/n3cnnc3)o2)ccc1Br | 18.6% (inactive) |
| COc1ccc(OC)c(-n2cc3c(=O)n(C)c(=O)n(C)c3c2)c1 | 17.5% (inactive) |
| Cc1ccc(C)c(NC(=O)NNC(=O)c2ccc3ccccc3c2O)c1 | 12.5% (inactive) |
| Oc1cccc(CCc2ccccn2)c1 | 7.36% (inactive) |
| COc1ccc(O)c(/C=N/N=C/c2cccc([N+](=O)[O-])c2)c1 | -12.3% (inactive) |
| COc1ccc(/C=C2\SC(=N)N(c3ccc(F)cc3)C2=O)cc1 | 4.31% (inactive) |
| COc1ccc(/C=N/OCc2ccccc2C#N)c(OC)c1 | -3.57% (inactive) |
| CC1CCC2(CC1)NC(=O)N(Cc1nnc(-c3cccs3)o1)C2=O (centres undefined) | -10.1% (inactive) |
| CC(CNS(=O)(=O)c1ccc(Br)cc1)CN(C)C (centres undefined) | -2.58% (inactive) |
| CN(C(=O)c1cccc(NC(=O)Cc2ccc([N+](=O)[O-])cc2)c1)C1CCC1 | 6.17% (inactive) |
| Cc1ccc(NN=Nc2nc3c([nH]2)c(=O)n(C)c(=O)n3C)cc1 | 2.21% (inactive) |
| Nc1c(-c2ccc(F)cc2)cnn1C1CCS(=O)(=O)C1 (centres undefined) | 3.77% (inactive) |
| NC(=O)CN1CCCC1c1ccc2c(c1)OCCO2 (centres undefined) | -7.41% (inactive) |
| O=S(=O)(Cc1nnnn1-c1ccccc1)c1ccccc1 | -3.16% (inactive) |
| CC1(C)COC(c2cccn2Cc2ccccc2Cl)=N1 | 12.7% (inactive) |
| Cc1cn(C)c(=O)n(C)c1=O | -2.08% (inactive) |
| CCOC(=O)C1=C(O)/C(=C/c2cc(C)n(-c3ccccc3)c2C)N=C1C | 2.64% (inactive) |
| Cc1ccc(C(=O)N/C(=C/c2ccc(-c3cccc([N+](=O)[O-])c3)o2)C(=O)NCCCN(C)C)cc1 | 58.5% (active) |
| O=C(Nc1ccc(C(=O)O)cc1)/C(=C/c1ccc([N+](=O)[O-])cc1)NC(=O)c1ccccc1 | 32.9% (active) |
| CN1CCN(CCNC(=O)Nc2ccccc2[N+](=O)[O-])CC1 | 1.97% (inactive) |
| Cc1cccc(OCC(=O)NCCNC(=O)c2cccnc2)c1 | -7.55% (inactive) |
| Oc1c(Br)cc(/C=N/NC(=S)NCC2CCCO2)cc1Br (centres undefined) | 37.8% (active) |
| CC12CCC(=O)N1C(C(=O)NCCN1C(=O)S/C(=C\c3ccccc3F)C1=O)CS2 (centres undefined) | 21.5% (inactive) |
| NC1=NC(=O)S/C1=C\c1ccc(O)cc1 | 15.8% (inactive) |

| Structure (SMILES) | inhibition |
| --- | --- |
| CSc1ccc(/C=N/NC(=O)c2cccc(Cl)c2)cc1 | 31.8% (active) |
| COc1ccc(CNC(=O)c2c(C)cc(=O)oc2C)cc1OC | 5.96% (inactive) |
| CCOC(=O)c1c(C)[nH]c(C)c1C(=O)COC(=O)/C=C/c1cccc([N+](=O)[O-])c1 | 5.36% (inactive) |
| CCCOc1ccc2c3c(c(=O)oc2c1OCCC)CCC3 | 13.5% (inactive) |
| CCOc1cc(C2/C(=C(/O)c3ccc(S(=O)(=O)N4CCCCC4)cc3)C(=O)C(=O)N2CCOC)ccc1O (centres undefined) | 0.74% (inactive) |
| Cc1ccc(NC(=O)c2ccc(Oc3ncccn3)cc2)cc1 | 11.6% (inactive) |
| COc1ccc(N)cc1NC(=O)CN1CCOCC1 | -1.77% (inactive) |
| C[C@H](NC(=O)C1CCN(S(=O)(=O)c2ccccc2)CC1)C(=O)NCc1ccccc1 | -5.08% (inactive) |
| COc1ccc([C@H]2CC(=O)C=C(/C=C/c3ccccc3)C2)cc1 | 37.2% (active) |
| COc1ccccc1C(=O)Nc1ccnn1C1CCN(C(=O)C(C)(C)C)CC1 | 2.52% (inactive) |
| COc1cccc(C(=O)N/N=C(\C)c2cccc(NC(=O)c3ccc(F)cc3)c2)c1OC | -1.01% (inactive) |
| CCN(CC)c1ccc(/C=N/NC(=O)CNC(=O)c2cccs2)cc1 | 31.4% (active) |
| COCCN(CCOC)S(=O)(=O)c1ccc(/C(O)=C(\C#N)c2nc3ccccc3[nH]2)cc1 | 42.7% (active) |
| COCCN1C(=O)C(=O)/C(=C(/O)c2ccc(S(=O)(=O)N3CCOCC3)cc2)C1c1ccc(O)c(OC)c1 (centres undefined) | 5.9% (inactive) |
| CCCCn1c(N)c(N(CCC(C)C)C(=O)COC(=O)c2ccc(CC)cc2)c(=O)[nH]c1=O | 9.06% (inactive) |
| COc1ccc(C2=NS(=O)(=O)N(C)C(C(=O)NC(C)c3ccccc3)=C2)cc1 (centres undefined) | 23.1% (inactive) |
| CN1CCN(C(=O)/C(=C\c2ccc3c(c2)OCO3)NC(=O)c2cccs2)CC1 | 13.8% (inactive) |
| O=C1CC(C(=O)O)NC(=S)N1 (centres undefined) | -5.96% (inactive) |
| CC(=O)c1ccc(OCCCC(=O)Nc2ccc(C)c(S(=O)(=O)N3CCOCC3)c2)cc1 | 7.22% (inactive) |
| Cc1ccc(N=C2NC(=O)c3cccc([N+](=O)[O-])c32)cc1 | 13.5% (inactive) |
| O=C(ON=C1CCN(S(=O)(=O)c2ccccc2)CC1)c1ccc(Cl)cc1 | 4.57% (inactive) |
| CCN(c1ccc(NC(=O)COC(=O)CCc2nc3ccccc3n2-c2ccccc2)cc1)C(C)C | 8.52% (inactive) |
| O=C1CC(c2ccccc2)C(=O)N2C(=O)CC(c3ccccc3)C(=O)N12 (centres undefined) | 1.76% (inactive) |
| CCC(=O)Nc1c(S(=O)(=O)c2ccccc2)c2nc3ccccc3nc2n1Cc1ccccc1 | 27% (inactive) |

| Structure (SMILES) | inhibition |
| --- | --- |
| c1ccc(-c2nnc3n2NC(c2ccc4c(c2)OCO4)S3)cc1 (centres undefined) | 17.1% (inactive) |
| Oc1ccc(/C=N/N(Cc2ccccc2)c2ccccc2)cc1 | 11.2% (inactive) |
| Cc1ccccc1OCCOc1ccc([N+](=O)[O-])cc1/C=N/n1cnnc1 | 3.11% (inactive) |
| CCc1ccc(/C=C2\SC(N3CCOCC3)=NC2=O)cc1 | 30.8% (active) |
| NC(=O)C1CCN(C(=O)c2cc(S(=O)(=O)N3CCN(c4ccccc4)CC3)ccc2Cl)CC1 | 0% (inactive) |
| C/C(=N\NC(=S)Nc1ccc(C)cc1)c1cc2ccccc2o1 | 77.5% (active) |
| COc1ccc(CN(C)C(C)C(=O)NC2CCCc3ccccc32)cc1 (centres undefined) | -4.42% (inactive) |
| CCc1nnc(NS(=O)(=O)c2ccc(NC(=S)NC(=O)/C=C/c3cccs3)cc2)s1 | 32.2% (active) |
| COc1cc(/C=C(\C#N)c2nc3ccccc3[nH]2)ccc1O | 31.3% (active) |
| O=C(Nc1cc(F)ccc1F)c1ccc2c(=O)n3c(nc2c1)CCC3 | 5.36% (inactive) |
| COc1cc(Nc2nc3ccc(Cl)cc3n3cnnc23)cc(OC)c1OC | -2.21% (inactive) |
| Cc1cc(=O)oc2cc(NC(=O)C3CC(=O)N(Cc4ccccc4)C3)ccc12 (centres undefined) | 19.6% (inactive) |
| O=C(N/N=C/c1cc(Br)c(O)c([N+](=O)[O-])c1)C(O)(c1ccccc1)c1ccccc1 | 79.3% (active) |
| CC(=O)c1ccc(Nc2nc(C(N)c3ccccc3Cl)cs2)cc1 (centres undefined) | 29.2% (inactive) |
| COc1c(O)cc2oc(-c3ccc(O)c(O)c3)cc(=O)c2c1O | 22% (inactive) |
| NS(=O)(=O)c1ccc(CNC(=O)c2ccc(Cl)cc2[N+](=O)[O-])cc1 | -1.13% (inactive) |
| [O-][N+]12CCCCC1CCCC2CO (centres undefined) | -10.3% (inactive) |
| COc1cc(S(=O)(=O)N2CCN(C(=O)C3CC3)CC2)ccc1NC(C)=O | 7.35% (inactive) |
| COc1ccccc1/C=C/C=N/n1c(-c2ccc(Cl)cc2Cl)n[nH]c1=S | 34.7% (active) |
| O=C(N/N=C\c1ccc(-c2ccc(Cl)c(Cl)c2)o1)C(=O)N1CCCC1 | 14.3% (inactive) |
| O=C(O)C1CCCN1S(=O)(=O)c1ccc2c(c1)CCC2 (centres undefined) | -0.82% (inactive) |
| Cc1cccc(S(=O)(=O)N(C)C[C@H]2OCc3cnnn3CCCC(=O)N([C@@H](C)CO)C[C@H]2C)c1 | -13.4% (inactive) |
| O=C(COC(=O)c1ccc(N2CCCC2=O)cc1)c1ccc(OC(F)F)cc1 | 2.55% (inactive) |
| COc1ccc(CCC(=O)Nc2ccc(Cl)c(S(=O)(=O)N3CCOCC3)c2)cc1OC | 5.73% (inactive) |

| Structure (SMILES) | inhibition |
| --- | --- |
| C/C(=N\NC(=O)c1cc(-c2ccc(O)cc2)nc2ccccc12)c1cccnc1 | 30.9% (active) |
| O=C1C2C3C=CC(C4CC34)C2C(=O)N1/N=C/c1ccc(-c2ccccc2[N+](=O)[O-])o1 (centres undefined) | 50.6% (active) |
| Oc1ccc(C2Nc3cccc4cccc(c34)N2)cc1 | 32.9% (active) |
| Cc1onc(-c2ccccc2)c1-c1nnc(COC(=O)c2ccc(N(C)C)cc2)o1 | 16.8% (inactive) |
| O=C(Oc1cccc(N2C(=O)C3C4c5ccccc5C(c5ccccc54)C3C2=O)c1)c1ccco1 (centres undefined) | 10.9% (inactive) |
| O=C(/C=C/c1ccc2c(c1)OCCO2)c1ccc(O)cc1 | 37.5% (active) |
| CCOC(=O)N1CCN(C(=O)CSc2nnc(-c3c[nH]c4ccccc34)n2CCOC)CC1 | 21.3% (inactive) |
| COc1cc2nc(CN(C)Cc3ccc(F)cc3)[nH]c(=O)c2cc1OC | -3.88% (inactive) |
| CCOC(=O)c1cc(C)nc(S(C)(=O)=O)c1C#N | -4.82% (inactive) |
| COc1ccc2c(c1)CCc1cn3ncc(C#N)c3nc1-2 | 2.17% (inactive) |
| CC(=O)N[C@@H](C)C(=O)N1CCC(n2nccc2NC(=O)CCCc2ccccc2)CC1 | 8.3% (inactive) |
| Cc1cc(=O)[nH]c(N/N=C/c2c(C)nn(-c3ccccc3Cl)c2Cl)n1 | 3.41% (inactive) |
| Cn1c2ccccc2c2cc(/C=C(\NC(=O)c3ccccc3)C(=O)NCC(=O)O)ccc21 | 35.1% (active) |
| N#Cc1c(-c2ccccc2)nc(SCc2cccc(C(F)(F)F)c2)[nH]c1=O | -3.35% (inactive) |
| O=C(N/N=C/C=C/c1ccco1)c1cccs1 | 46.5% (active) |
| CC(C)NC(=O)C(c1ccc(F)cc1)N(C(=O)CCC(=O)Nc1ccccn1)c1ccccc1F (centres undefined) | 3.77% (inactive) |
| O=C(NNc1ccccc1Cl)C(O)(c1cccc(C(F)(F)F)c1)c1cccc(C(F)(F)F)c1 | 10.2% (inactive) |
| Cc1ccc(O)c(CCc2ccccc2)n1 | 5.82% (inactive) |
| Cc1ccc(NC2=NC(c3ccccc3)n3c(nc(C)cc3=O)N2)cc1 (centres undefined) | 4.69% (inactive) |
| CCC1Sc2ccc(S(=O)(=O)CCC(=O)NCc3cccs3)cc2NC1=O (centres undefined) | 10% (inactive) |
| Cc1cc(Cl)ccc1C(=O)C1CCCN(C(=O)c2ccc3c(c2)OCO3)C1 (centres undefined) | 4.42% (inactive) |
| O=C(N/N=C/C=C/c1ccccc1)C1CC1(c1ccccc1)c1ccccc1 (centres undefined) | 21.3% (inactive) |

From PubChem BioAssay AID588335 (The Scripps Research Institute Molecular Screening Center, 2011)
